Data: the supplement of paper PMC8975748
Counter-ions that a name gives are not always drawn.

System: Saccharomyces cerevisiae BY4741 SeMeCo community
Assay: z-score of prototroph abundance vs DMSO median; higher = larger share of this subpopulation than in DMSO controls
Settings: 10 µM; 24 h; SM minimal medium; subpopulation (auxotrophy): Prototroph
Outline: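 A Saccharomyces cerevisiae BY4741 community carried four plasmids, each restoring one auxotrophy and encoding a distinct fluorescent protein. It was pre-grown overnight to OD600 1.0, diluted to 0.3, and 70 µl was added to 384-well plates acoustically predosed with library drugs (10 µM final), then grown 24 h in minimal SM medium. Cells were paraformaldehyde-fixed and imaged by automated confocal microscopy, with single-auxotroph fluorescent strains setting thresholds and autofluorescence correction. Each subpopulation's abundance was scored as a z-score against the vehicle-well median.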

Compound	z-score of prototroph abundance
N=C(N)NC(=N)N1CCOCC1 [Moroxydine HCl]	0.31
CN1CCOC(c2ccccc2)c2ccccc2C1 (centres undefined) [Nefopam HCl]	0.32
Cc1ccc2c(Cl)cc(Cl)c(O)c2n1 [Chlorquinaldol]	-18.8
NC[C@@H]1O[C@H](O[C@H]2[C@@H](O)[C@H](O[C@@H]3[C@@H](O)[C@H](N)C[C@H](N)[C@H]3O[C@H]3O[C@H](CO)[C@@H](O)[C@H](O)[C@H]3N)O[C@@H]2CO)[C@H](N)[C@@H](O)[C@@H]1O [Paromomycin Sulfate]	-0.33
CN(C)CCC=C1c2ccccc2C=Cc2ccccc21 [Cyclobenzaprine HCl]	-0.37
CCNC(=O)[C@@H]1CCCN1C(=O)[C@H](CCCNC(=N)N)NC(=O)[C@H](CC(C)C)NC(=O)[C@@H](CC(C)C)NC(=O)[C@H](Cc1ccc(O)cc1)NC(=O)[C@H](CO)NC(=O)[C@H](Cc1c[nH]c2ccccc12)NC(=O)[C@H](Cc1c[nH]cn1)NC(=O)[C@@H]1CCC(=O)N1 [Leuprolide Acetate]	-0.62
CCN1CCN(c2cc3c(cc2F)c(=O)c(C(=O)O)cn3C2CC2)CC1 [Enrofloxacin]	0.16
O=C1CN(/N=C/c2ccc(-c3ccc([N+](=O)[O-])cc3)o2)C(=O)N1 [Dantrolene sodium]	2.09
Cc1cc(-c2ccc(/N=N/c3ccc4c(S(=O)(=O)O)cc(S(=O)(=O)O)c(N)c4c3O)c(C)c2)ccc1/N=N/c1ccc2c(S(=O)(=O)O)cc(S(=O)(=O)O)c(N)c2c1O [Evans Blue]	-9.18
NC[C@H]1O[C@H](O[C@H]2[C@H](O)[C@@H](O[C@H]3O[C@H](CO)[C@@H](O)[C@H](N)[C@H]3O)[C@H](N)C[C@@H]2N)[C@H](N)C[C@@H]1O [Tobramycin]	0.02
CCc1cccc2c3c([nH]c12)C(CC)(CC(=O)O)OCC3 (centres undefined) [Etodolac]	1.07
CO[C@H]1C[C@@H]2CC[C@@H](C)[C@@](O)(O2)C(=O)C(=O)N2CCCC[C@H]2C(=O)O[C@H]([C@H](C)C[C@@H]2CC[C@@H](OP(C)(C)=O)[C@H](OC)C2)CC(=O)[C@H](C)/C=C(\C)[C@@H](O)[C@@H](OC)C(=O)[C@H](C)C[C@H](C)/C=C/C=C/C=C/1C [Ridaforolimus (Deforolimus, MK-8669)]	-18.3
CC[C@@H]1/C=C(\C)C[C@H](C)C[C@H](OC)[C@H]2O[C@@](O)(C(=O)C(=O)N3CCCC[C@H]3C(=O)O[C@H](/C(C)=C/[C@@H]3CC[C@H](Cl)[C@H](OC)C3)[C@H](C)[C@@H](O)CC1=O)[C@H](C)C[C@@H]2OC [Pimecrolimus]	-1.82
CC[N+](CC)(CC)CCOc1cccc(OCC[N+](CC)(CC)CC)c1OCC[N+](CC)(CC)CC [Gallamine Triethiodide]	0.05
CN1[C@@H](CC(=O)c2ccccc2)CCC[C@H]1C[C@H](O)c1ccccc1 [Lobeline hydrochloride]	0.02
CCC(C)n1ncn(-c2ccc(N3CCN(c4ccc(OCC5COC(Cn6cncn6)(c6ccc(Cl)cc6Cl)O5)cc4)CC3)cc2)c1=O (centres undefined) [Itraconazole]	-10.4
OC[C@H]1O[C@H](OCC2O[C@@H](O)[C@H](O)[C@@H](O)[C@@H]2O)[C@H](O)[C@@H](O)[C@H]1O (some centres undefined) [Melibiose]	-0.13
C[N+](C)(C)CCO.[Cl-] [Choline Chloride]	0.21
COC(=O)C1=C(C#N)NC(C)=C(C(=O)OC(C)C)C1c1cccc([N+](=O)[O-])c1 (centres undefined) [Nilvadipine]	0.22
CC(=O)O[C@]1(C(C)=O)CC[C@H]2[C@@H]3C[C@H](C)C4=CC(=O)CC[C@]4(C)[C@H]3CC[C@@]21C [Medroxyprogesterone acetate]	0.03
O=C(c1ccc(F)cc1)C1CCN(CCn2c(=O)[nH]c3ccccc3c2=O)CC1 [Ketanserin]	0.15
Cc1onc(-c2c(Cl)cccc2Cl)c1C(=O)N[C@@H]1C(=O)N2[C@@H]1SC(C)(C)[C@@H]2C(=O)O [Dicloxacillin Sodium]	0.04
C=CC[N+]1([C@H]2C[C@H]3[C@@H]4CC[C@H]5C[C@H](O)[C@@H](N6CCOCC6)C[C@]5(C)[C@H]4CC[C@]3(C)[C@H]2OC(C)=O)CCCC1 [Rocuronium Bromide]	0.88
CCn1cc(C(=O)O)c(=O)c2cc(F)c(N3CCNCC3)cc21 [Norfloxacin]	0.05
CN1CCC(=C2c3ccccc3CCc3sccc32)CC1 [Pizotifen Malate]	0.02
CC1(C)S[C@@H]2[C@H](NC(=O)[C@H](NC(=O)N3CCN(S(C)(=O)=O)C3=O)c3ccccc3)C(=O)N2[C@H]1C(=O)O [Mezlocillin Sodium]	0.2
Cc1c(OCC(F)(F)F)ccnc1C[S@@+]([O-])c1nc2ccccc2[nH]1 [Dexlansoprazole]	0.34
Cc1nc(C)c(Cl)c(O)c1Cl [Clopidol]	0.11
COc1ccc(C(=O)NCc2ccc(OCCN(C)C)cc2)cc1OC [Itopride hydrochloride]	-0.3
